Data taken from the supplement of paper PMC6555819.

Legend:
Assay in all cases: PBM binding z-score (relative to random genomic background probes); higher = stronger binding; sequences stand for … in GC…GCGATTGACAGCGTAGAATGAAGG
[1] = system: FXR:RXRa (NR concentration 270 nM, RXRa partner concentration 90 nM)
Outline: (§1)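 Ligand-free nuclear receptor dimers were applied to custom Agilent 4×180K protein-binding microarrays whose double-stranded probes carried direct-repeat seeds, single-nucleotide variants, half-site ablations and random human genomic background sequences in 34-nt variable regions. Incubation lasted 1 h. Binding z-scores were computed against the random background probes from regression-normalized fluorescence.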

[2] = system: LXRa:RXRa (NR concentration 270 nM, RXRa partner concentration 90 nM)
Outline: as §1

[3] = system: LXRa homodimer (NR concentration 270 nM)
Outline: as §1

[4] = system: LXRb:RXRa (NR concentration 270 nM, RXRa partner concentration 90 nM)
Outline: as §1

[5] = system: LXRb homodimer (NR concentration 270 nM)
Outline: as §1

[6] = system: PPARa:RXRa (NR concentration 270 nM, RXRa partner concentration 90 nM)
Outline: as §1

[7] = system: PPARg:RXRa (NR concentration 180 nM, RXRa partner concentration 90 nM)
Outline: as §1

[8] = system: PPARg:RXRa 270nM:90nM, anti-RXR (NR concentration 270 nM, RXRa partner concentration 90 nM)
Outline: as §1

[9] = system: PPARg:RXRa 30nM:10nM, anti-RXR (NR concentration 30 nM, RXRa partner concentration 10 nM)
Outline: as §1

[10] = system: PPARg:RXRa 90nM:30nM, anti-RXR (NR concentration 90 nM, RXRa partner concentration 30 nM)
Outline: as §1

Row | Sequence | PBM binding z-score [1] | PBM binding z-score [2] | PBM binding z-score [3] | PBM binding z-score [4] | PBM binding z-score [5] | PBM binding z-score [6] | PBM binding z-score [7] | PBM binding z-score [8] | PBM binding z-score [9] | PBM binding z-score [10]
1 | AGTCAAAGTTCATCTAGCTAACGTAAGATATGCT | 6.22 | 5.88 | 4.89 | 3.8 | 1.73 | 4.45 | 6.14 | 6.05 | 3.68 | 5.44
2 | ACTAGTTGATCAGCTGAGGTCACACACAATTCGG | 3.31 | 2.93 | 1.91 | 3.51 | 0.605 | 3.89 | 1.6 | 2.33 | 0.574 | 1.42
3 | CCGACTGGGCCACGAAAGGTCATTGATTCAGTGA | 3.33 | 4.99 | 3.8 | 4.13 | -0.0773 | 4.31 | 3.41 | 4.06 | 1.52 | 3.16
4 | CAAACTAGGTCAAGGTCATAGTCGGTTTGTGCCA | 6.58 | 5.31 | 3.83 | 4.11 | 1.07 | 5.92 | 9.25 | 7.76 | 6.24 | 8
5 | GCTGCTAGGTCAACTGATGGTCAGCTGAAGCTCG | 4.05 | 3.09 | 0.169 | 1.83 | -0.22 | 3.62 | 2.6 | 2.86 | 0.554 | 2.21
6 | TCGAGTAGGCTAGGGGCATTCAGAATGGCGTCGA | -0.172 | -0.557 | -0.903 | -0.262 | -1.16 | 0.162 | -0.111 | 0.716 | 0.676 | 0.504
7 | TCTTGTAGATCAGAAGGTTAAGAAAGCTGGCCAA | 0.619 | 1.02 | 0.09 | 1.16 | -0.193 | 1.54 | 0.167 | 2.4 | 3.46 | 3.03
8 | TGATATAGGTAAAGGTGAAAGTCGAACGATATGA | 1.07 | 1.26 | 0.291 | 1.47 | 0.036 | 3.47 | 5.08 | 5.2 | 3.64 | 5.25
9 | CGAACGAGGGCATGAGCTGATAGCAAATGCCGAT | 0.486 | 0.253 | -0.266 | 0.0131 | -0.954 | 1.39 | 1.02 | 0.67 | -0.212 | 0.364
10 | CAAACTAAGTCACCGGAAGGTCAAAGTCCGCATG | 3.59 | 3.86 | 3.92 | 3.75 | 1.12 | 4.07 | 2.05 | 2.78 | 0.812 | 2.18
11 | ATTGAAAGGTCGACGAGGTGAGTATACACCGTTT | 4.73 | 3.32 | 0.465 | 2.94 | 0.545 | 4.55 | 3.33 | 3.53 | 1.38 | 2.5
12 | CTCGAGAGGTCGTGCTCAGGTGAGTATACCAAAC | 3.66 | 2.94 | -0.247 | 3.32 | -0.109 | 4.28 | 1.58 | 2.21 | 0.228 | 1.11
13 | CCTACCGGGCCATCAGGTCATTGATATCAACGTT | 1.4 | 1.26 | 1.91 | 1.66 | 0.209 | 1.93 | 0.875 | 1.59 | -0.00582 | 1.09
14 | CTCGAAAGGTCGGTTGATGTGAGTATACGGATAA | 1.88 | 1.52 | -0.145 | 1.45 | 0.455 | 2.31 | 0.418 | 0.917 | 0.204 | 0.223
15 | TGAATGAGGTTATAAGATAAGGGAACGTTGCAAA | 1.34 | 1.2 | -0.153 | 0.988 | 0.119 | 2.45 | 1.43 | 1.62 | 0.912 | 1.51
16 | CGTCCAAGGTTATAGGAGGTCAGTGAAGACAGAT | 3.51 | 7.81 | 5.37 | 6.47 | 0.402 | 3.39 | 1.35 | 1.77 | 0.207 | 0.943
17 | ATACCAAGGTGATCTTGAGGTCGTTGATACTAAC | 2.36 | 2.49 | 1.86 | 1.92 | 0.411 | 1.91 | 0.527 | 0.843 | -0.161 | 0.624
